According to PubChem BioAssay (Tox21):
Unmarked numbers belong to inactive results. Results filed as inconclusive are left out. A call without a number means that no potency is given here. Active and inactive are the calls of the source. Calls come from the whole dose curve; as a rule, active = well fitted activation curve with a large enough effect in the repeat runs; inconclusive = weak or mixed curves; inactive = flat fitted curve, though single readings scatter.

Assay: A CellTox Green Cytotoxicity Assay to monitor cytotoxicity in HepG2 cells - 0 hour (AID 1224882); note: nearly all actives have a fitted effect of over 35% in size
Details: CellTox Green fluorescence; series mostly up to 76.8 µM
Procedure, shortened: (§1)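 Cytotoxicity was tracked as dead-cell DNA fluorescence in HepG2 cells treated with test compounds at 37 C; each time-point value comes from one kinetic series spanning 0, 8, 16, 24, 32 and 40 h.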

| SMILES | outcome |
| --- | --- |
| CCCCCCBr | inactive |
| O=NN1CCCCC1 | inactive |
| CN(N=O)C(N)=O | inactive |
| OCCSCSCCO | inactive |
| CCCCOC(=O)[C@@H](C)Oc1ccc(Oc2ccc(C#N)cc2F)cc1 | inactive |

Assay: A CellTox Green Cytotoxicity Assay to monitor cytotoxicity in HepG2 cells - 32 hour (AID 1224883); note: nearly all actives have a fitted effect of over 50% in size; note: potency is the fitted concentration of half-maximal effect
Details: CellTox Green fluorescence; series mostly up to 76.8 µM
Procedure, shortened: as §1

| SMILES | Potency | cytotoxicity increase |
| --- | --- | --- |
| BrCCCCCCBr | inactive |  |
| Nc1cnn(-c2ccccc2)c(=O)c1Cl | inactive |  |
| Fc1cc(Br)ccc1CBr | inactive |  |
| Nc1cc2c3c(c1)C(c1ccccc1)=N[C@@H](NC(=O)c1cccnc1)C(=O)N3CC2 | inactive |  |
| O=[N+]([O-])c1cc(Cl)c(Cl)c(Cl)c1 | inactive |  |
| CCCSC(=O)N(CCC)CCC | inactive |  |
| Cc1cc(C)c(C(=O)P(=O)(C(=O)c2c(C)cc(C)cc2C)c2ccccc2)c(C)c1 | inactive |  |
| CC(Oc1ccc(Oc2ncc(C(F)(F)F)cc2Cl)cc1)C(=O)O (stereo not given) | inactive |  |
| Cc1coc2c1CCC(C)C2 (stereo not given) | inactive |  |
| CC(N)=S | inactive |  |
| O=C1c2ccccc2C(=O)c2ccccc21 |  | 7.1% [at 15.8 µM] |
| CCCCC(=O)Cl | inactive |  |
| CCC(=O)C(CCN(C)C)(c1ccccc1)c1ccccc1 | inactive |  |
| c1cc2c(c(N3CCNCC3)c1)OCCO2 | inactive |  |
| CCCSC(=O)Cl | inactive |  |
| N#CC(CCc1ccc(Cl)cc1)(Cn1cncn1)c1ccccc1 (stereo not given) | 21.9 µM (active) |  |
| CCOC(=O)NC(=S)Nc1ccccc1NC(=S)NC(=O)OCC | inactive |  |
| ClC(Cl)Br | inactive |  |

| SMILES | Potency | cytotoxicity increase |
| --- | --- | --- |
| C(CCOCC1CO1)COCC1CO1 (stereo not given) | inactive |  |
| OC(c1ccccc1)(c1ccccc1)C1CCNCC1 | inactive |  |
| CCN(CC)C(=O)[C@@H]1C=C2c3cccc4[nH]cc(c34)C[C@H]2N(C)C1 | inactive |  |
| NC(=S)C(N)=S | inactive |  |
| CNC(=O)O/N=C(\C)SC | inactive |  |
| N#CCBr | inactive |  |
| CCCCCCI | inactive |  |
| CS(=O)(=O)c1cc(C(F)(F)F)ccc1C(=O)c1cnoc1C1CC1 | inactive |  |
| C[C@]1(O)CC[C@H]2[C@@H]3CCC4=CC(=O)CC[C@]4(C)[C@@]3(F)[C@@H](O)C[C@@]21C | inactive |  |
| O=C(Oc1ccc(Br)cc1)N1CCN2CCC1CC2 | inactive |  |
| COc1cc2c(cc1OC)[C@@]13CCN4CC5=CCO[C@H]6CC(=O)N2[C@H]1[C@H]6[C@H]5C[C@H]43 | inactive |  |
| CCCCCCBr | inactive |  |
| CCN(CC)C(C)C(=O)c1ccccc1 (stereo not given) | inactive |  |
| O=NN1CCCCC1 | inactive |  |
| CN(N=O)C(N)=O | inactive |  |
| OCCSCSCCO | inactive |  |
| CCCCOC(=O)[C@@H](C)Oc1ccc(Oc2ccc(C#N)cc2F)cc1 | inactive |  |
